Screening data from PubChem BioAssay.
Mac1 fbg inh – inhibitors of CD11b/CD18 adhesion to fibrinogen, primary screen, K562 cells, luminescence. hit rate 0.54% among 93,000. inhibition, % at 10 µM. Integrin beta-2 (Homo sapiens) + Integrin alpha-M (Homo sapiens), P05107+P11215. ATPlite luminescence; Mn2+ added to activate the integrin;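 active = primary inhibition of 50% or more at 10 µM, then 40% or more on retest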
PLAP activator – PLAP enzyme activators, biochemical, luminescence, HTS | Alkaline phosphatase, placental type (Homo sapiens), P05187 | purified PLAP enzyme, luminescent substrate read-out; stronger effect = higher value | activation fold at 20 µM | hit rate 1.2% among 96,000; in the data active = activation fold above about 2
CD11b adhes enh – enhancers of CD11b/CD18 adhesion to fibrinogen, primary screen, K562 cells, luminescence | Integrin beta-2 (Homo sapiens) + Integrin alpha-M (Homo sapiens), P05107+P11215 | ATPlite luminescence | activation, % at 10 µM | hit rate 0.07% among 93,000 | AID 1499, 2009;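 active = 10 µM primary screen giving 50% or more activity, confirmed by 40% or more on retest at that dose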
HePTP inhibitor – inhibitors of human HePTP phosphatase, primary screen, biochemical, absorbance, leukemia target. recombinant HePTP phosphatase activity, OD absorbance. inhibition, % at 20 µM. hit rate 0.64% among 110,000. Tyrosine-protein phosphatase non-receptor type 7 (Homo sapiens), P35236; in the data active = inhibition above about 50%
Target sequence (P35236 whole entry, looked up): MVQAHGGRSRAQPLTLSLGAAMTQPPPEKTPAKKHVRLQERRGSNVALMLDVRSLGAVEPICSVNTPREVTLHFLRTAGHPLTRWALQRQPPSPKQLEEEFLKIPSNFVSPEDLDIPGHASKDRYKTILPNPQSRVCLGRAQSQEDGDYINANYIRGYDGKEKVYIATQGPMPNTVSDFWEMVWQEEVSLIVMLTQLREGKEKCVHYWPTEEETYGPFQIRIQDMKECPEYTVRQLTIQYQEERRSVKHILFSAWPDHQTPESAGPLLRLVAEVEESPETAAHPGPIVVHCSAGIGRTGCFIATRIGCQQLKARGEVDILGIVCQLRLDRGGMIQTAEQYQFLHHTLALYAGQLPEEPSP
A number is an active result; . = inactive; / = not tested or not shown. A selection: hits, their analogues and other compounds. The true share with any hit is near 1.5%.

SMILES	Mac1 fbg inh	PLAP activator	CD11b adhes enh	HePTP inhibitor
O=C(O)C1Nc2c(C(=O)N3CCOCC3)cccc2C2C=CCC12 (centres undefined)	.	.	.	.
O=C(Nc1cccnc1)c1ccc(CN(c2ccccc2)S(=O)(=O)c2ccccc2)cc1	/	/	/	103.9
O=C(O)c1ccc([N+](=O)[O-])c2c1NC(c1ccccc1)C1CC=CC21 (centres undefined)	/	/	/	87.6
CCOC(=O)c1c(-c2ccc(C)o2)csc1NC(=O)CSc1ncn[nH]1	.	2.2	.	/
CCOC(=O)c1c(NC(=O)COc2cc(Cl)ccc2Cl)sc(C)c1C	/	/	/	.
Cc1ccc(/C=C2/SC(=S)NC2=O)s1	/	/	/	.
COC(=O)/C=C(\C)NCCN/C(C)=C/C(=O)OC	/	/	/	104.7
Cc1cc(C(=O)NNC(=S)NCC(C)C)no1	.	.	.	/
O=C(O)C1Nc2c(C(=O)N3CCCC3)cccc2C2C=CCC12 (centres undefined)	/	/	/	94.0
COc1cc(/C=C2/SC(=S)NC2=O)ccc1OS(=O)(=O)c1ccc(C)cc1	91.9	/	.	/
O=C(CCn1c2ccccc2c2ccccc21)N/N=C/c1ccccc1O	/	/	/	.
N#CC1=C(SCC(=O)Nc2ccc(Cl)cc2)NC(=O)CC1c1ccccc1Cl (centres undefined)	/	/	/	.
CCOCCCNC(=S)NNC(=O)CCn1nc(C)c(Br)c1C	.	2.9	.	/
Cc1ccc(N(CC(=O)Nc2cccc3cccnc23)S(=O)(=O)c2ccc(C)cc2)cc1	/	/	/	.
O=C1NC(=S)S/C1=C\c1ccccc1[N+](=O)[O-]	/	/	/	93.3
COc1cccc(CNC(=O)CSCc2cnn(-c3ccccc3)c2-n2cccc2)c1OC	.	2.6	.	/
O=C(O)c1cccc2c1NC(c1cccc(Cl)c1Cl)C1CC=CC21 (centres undefined)	/	/	/	87.7
COC(=O)c1ccc(-c2ccc(/C=C3\C(=O)NN(c4ccccc4)C3=O)o2)cc1	/	/	/	.
CC(=O)c1ccc(-n2c(-c3cc(-c4ccco4)[nH]n3)n[nH]c2=S)cc1	.	2.6	.	/
O=C1C(Cl)=C(N2CCCCC2)C(=O)C(Cl)=C1/C=C/N1CCCCC1	/	/	/	102.1
COc1cc(/C=C2/C(C)=C(C#N)c3nc(N)c(C#N)c(C)c32)c([N+](=O)[O-])cc1OC	/	/	/	.
CCOP(=O)(O)COc1ccc([N+](=O)[O-])cc1	/	/	/	.
CCNC(=S)NNC(=O)c1cc(-c2ccccc2)nc2ccccc12	/	/	/	.
Cc1ccc(NC(=O)CSCC(=O)Nc2ccccc2)c(C)c1	/	/	/	.
COc1cc(Cl)cc(/C=C2/C(=O)NC(=O)N(c3ccc(C)cc3)C2=O)c1O	/	/	/	.
SMILES	Mac1 fbg inh	PLAP activator	CD11b adhes enh	HePTP inhibitor
CNC(=S)NNC(=O)CCn1nc(C)c(Br)c1C	.	2.1	.	/
COc1ccc(CCN2C(=O)c3[nH]nc(-c4ccccc4O)c3C2c2cccc(O)c2)cc1OC (centres undefined)	.	2.9	.	.
Cc1ccc([N+](=O)[O-])c2c1NC(c1ccc(Br)cc1)C1CC=CC21 (centres undefined)	/	/	/	.
CCOC(=O)c1c(N)sc(C(=O)NC2CCCCC2)c1C	/	/	/	.
O=C(Cc1cccs1)Nc1nc(-c2ccc(F)cc2F)cs1	65.3	.	.	/
COc1ccc2oc(=O)c(-c3csc(/N=C/c4ccccc4O)n3)cc2c1	/	/	/	.
COc1ccc(NC(=O)COc2ccc(C(C)(C)c3ccccc3)cc2)c(OC)c1	/	/	/	102.3
Cc1cc(=O)[nH]c(SCC(=O)c2ccc(Br)cc2)c1C#N	/	/	/	.
Cc1nn(CCC(=O)NNC(=S)NCC(C)C)c(C)c1Br	.	2.5	.	/
C=CCc1cccc(/C=N/NC(=O)CCC2C(=O)NN=C2C)c1O (centres undefined)	/	/	/	.
COc1ccc(NC(=O)NCCN2CCN(c3cccc(Cl)c3)CC2)cc1	.	.	.	.
Cc1ccc([N+](=O)[O-])cc1-c1ccc(/C=C2/C(=O)NN(c3ccc(Cl)cc3)C2=O)o1	/	/	/	94.1
CCNC(=S)NNC(=O)c1cc(C2CC2)nc2ccccc12	/	2.1	/	/
Cc1cc(C)nc(Nc2ncc(O)n2-c2ccc(C)c(C)c2)n1	.	2.6	.	/
Cc1ccccc1NC(=O)C1C(c2cccs2)C(C#N)=C(SCC(=O)Nc2ccc(Br)cc2)NC1(C)O (centres undefined)	/	/	/	.
Cc1cccc(N(CC(=O)NC2CCCC2)C(=O)CCCC(=O)Nc2ccccn2)c1	.	2	.	.
CCN(CC)S(=O)(=O)c1ccc(NC(=O)c2cccc(C)c2)cc1	/	/	/	.
CCn1c(SCc2nc3sc(C(=O)O)c(C)c3c(=O)[nH]2)nc2ccccc21	.	2.3	.	/
COc1ccc(C(=O)O/N=C(/C)c2cccs2)cc1	71.3	.	.	/
CC1=NN(C(=O)c2ccc(Cn3nc(C)c([N+](=O)[O-])c3C)cc2)C(O)(C(F)(F)F)C1 (centres undefined)	.	.	.	/
CCCc1cc(C(=O)Cc2ccc(F)cc2)c(O)cc1O	94.8	.	.	.
